# ChEMBL document CHEMBL1961873, “Compounds: GSK PKIS; Assays: Nanosyn kinase panel” (2012)
# How the values were obtained:
# [1] = molecular target: Sphingosine kinase 1 (Homo sapiens) (UniProt Q9NYA1); conditions: at 1 µM;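 further: mean SPHK1 inhibition value reported from the GSK PKIS kinase panel screen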
# [2] = molecular target: T1, Sphingosine kinase 2 (Homo sapiens) (UniProt Q9NRA0); conditions: at 0.1 µM
# T1 sequence (whole entry): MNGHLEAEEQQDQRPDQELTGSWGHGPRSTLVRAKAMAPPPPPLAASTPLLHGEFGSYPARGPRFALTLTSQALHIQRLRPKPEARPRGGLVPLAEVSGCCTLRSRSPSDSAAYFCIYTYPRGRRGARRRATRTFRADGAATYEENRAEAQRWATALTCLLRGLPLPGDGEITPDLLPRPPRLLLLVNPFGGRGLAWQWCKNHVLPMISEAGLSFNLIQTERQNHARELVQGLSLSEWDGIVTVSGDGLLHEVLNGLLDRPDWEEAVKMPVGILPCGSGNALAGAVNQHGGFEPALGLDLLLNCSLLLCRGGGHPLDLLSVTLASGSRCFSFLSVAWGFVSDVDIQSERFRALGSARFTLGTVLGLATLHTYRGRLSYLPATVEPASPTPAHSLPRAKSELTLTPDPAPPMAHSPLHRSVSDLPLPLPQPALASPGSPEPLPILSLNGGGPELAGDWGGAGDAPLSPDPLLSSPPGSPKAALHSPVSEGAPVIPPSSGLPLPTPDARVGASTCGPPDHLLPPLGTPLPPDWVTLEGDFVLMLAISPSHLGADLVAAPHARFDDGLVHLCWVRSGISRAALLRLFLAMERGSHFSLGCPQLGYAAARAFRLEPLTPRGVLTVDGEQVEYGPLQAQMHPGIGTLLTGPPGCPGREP
# [3] = molecular target: T1, Sphingosine kinase 2 (Homo sapiens); conditions: at 1 µM
# [4] = molecular target: Casein kinase II subunit alpha (Homo sapiens) (UniProt P68400); conditions: at 0.1 µM
# Casein kinase II subunit alpha (Homo sapiens), sequence (P68400 whole entry, looked up): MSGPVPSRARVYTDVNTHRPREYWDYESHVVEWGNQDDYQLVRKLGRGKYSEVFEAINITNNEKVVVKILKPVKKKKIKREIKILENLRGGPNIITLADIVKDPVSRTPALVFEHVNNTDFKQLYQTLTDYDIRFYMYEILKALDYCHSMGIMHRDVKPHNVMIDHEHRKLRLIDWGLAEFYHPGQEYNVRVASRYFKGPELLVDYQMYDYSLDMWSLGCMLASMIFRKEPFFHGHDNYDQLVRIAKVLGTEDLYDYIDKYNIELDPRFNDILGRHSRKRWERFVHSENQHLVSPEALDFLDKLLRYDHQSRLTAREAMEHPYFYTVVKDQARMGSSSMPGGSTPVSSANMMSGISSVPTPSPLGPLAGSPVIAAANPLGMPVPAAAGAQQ
# [5] = molecular target: Casein kinase II subunit alpha (Homo sapiens) (UniProt P68400); conditions: at 1 µM
# [6] = molecular target: T2, Inhibitor of nuclear factor kappa-B kinase subunit alpha (Homo sapiens) (UniProt O15111); conditions: at 0.1 µM
# T2 sequence (whole entry): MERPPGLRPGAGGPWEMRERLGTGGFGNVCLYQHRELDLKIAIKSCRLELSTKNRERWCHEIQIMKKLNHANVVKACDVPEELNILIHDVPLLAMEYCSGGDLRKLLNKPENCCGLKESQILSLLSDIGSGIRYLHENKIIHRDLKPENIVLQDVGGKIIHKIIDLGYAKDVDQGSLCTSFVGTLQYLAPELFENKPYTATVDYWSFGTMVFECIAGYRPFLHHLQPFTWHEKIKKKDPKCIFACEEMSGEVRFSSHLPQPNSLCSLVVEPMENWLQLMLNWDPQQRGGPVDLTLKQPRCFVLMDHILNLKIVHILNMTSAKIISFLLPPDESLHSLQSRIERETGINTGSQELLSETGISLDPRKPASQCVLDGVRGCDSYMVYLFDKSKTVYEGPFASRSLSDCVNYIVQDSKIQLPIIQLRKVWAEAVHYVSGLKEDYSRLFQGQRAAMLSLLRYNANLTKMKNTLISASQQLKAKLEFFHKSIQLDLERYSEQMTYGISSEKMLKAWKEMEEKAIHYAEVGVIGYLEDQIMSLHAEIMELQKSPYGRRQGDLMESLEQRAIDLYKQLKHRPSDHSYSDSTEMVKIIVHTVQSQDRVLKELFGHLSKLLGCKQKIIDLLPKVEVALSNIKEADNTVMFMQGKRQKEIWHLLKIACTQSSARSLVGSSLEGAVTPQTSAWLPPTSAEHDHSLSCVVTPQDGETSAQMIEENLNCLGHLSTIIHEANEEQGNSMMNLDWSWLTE
# [7] = molecular target: T2, Inhibitor of nuclear factor kappa-B kinase subunit alpha (Homo sapiens); conditions: at 1 µM
# [8] = molecular target: T3, Inhibitor of nuclear factor kappa-B kinase subunit beta (Homo sapiens) (UniProt O14920); conditions: at 0.1 µM
# T3 sequence (whole entry): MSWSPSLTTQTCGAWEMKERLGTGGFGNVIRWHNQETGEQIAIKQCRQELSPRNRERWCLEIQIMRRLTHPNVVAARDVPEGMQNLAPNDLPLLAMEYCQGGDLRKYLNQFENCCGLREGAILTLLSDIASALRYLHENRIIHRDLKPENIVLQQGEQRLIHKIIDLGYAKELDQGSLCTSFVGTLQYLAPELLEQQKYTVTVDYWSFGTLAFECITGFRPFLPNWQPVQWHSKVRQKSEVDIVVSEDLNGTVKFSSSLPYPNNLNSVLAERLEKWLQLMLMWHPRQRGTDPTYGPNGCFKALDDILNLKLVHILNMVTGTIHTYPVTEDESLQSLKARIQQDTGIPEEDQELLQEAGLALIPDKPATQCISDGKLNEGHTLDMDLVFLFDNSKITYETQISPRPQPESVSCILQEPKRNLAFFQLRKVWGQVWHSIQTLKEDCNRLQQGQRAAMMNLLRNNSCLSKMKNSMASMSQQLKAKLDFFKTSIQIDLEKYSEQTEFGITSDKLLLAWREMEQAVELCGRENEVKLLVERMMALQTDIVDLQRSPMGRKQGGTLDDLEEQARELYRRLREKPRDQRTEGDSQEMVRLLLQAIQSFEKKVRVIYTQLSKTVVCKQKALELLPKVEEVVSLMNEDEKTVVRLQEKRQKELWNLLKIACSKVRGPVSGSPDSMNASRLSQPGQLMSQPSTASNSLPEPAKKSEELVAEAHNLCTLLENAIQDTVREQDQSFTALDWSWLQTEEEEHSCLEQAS
# [9] = molecular target: T3, Inhibitor of nuclear factor kappa-B kinase subunit beta (Homo sapiens); conditions: at 1 µM
# [10] = molecular target: T4, Inhibitor of nuclear factor kappa-B kinase subunit epsilon (Homo sapiens) (UniProt Q14164); conditions: at 0.1 µM
# T4 sequence (whole entry): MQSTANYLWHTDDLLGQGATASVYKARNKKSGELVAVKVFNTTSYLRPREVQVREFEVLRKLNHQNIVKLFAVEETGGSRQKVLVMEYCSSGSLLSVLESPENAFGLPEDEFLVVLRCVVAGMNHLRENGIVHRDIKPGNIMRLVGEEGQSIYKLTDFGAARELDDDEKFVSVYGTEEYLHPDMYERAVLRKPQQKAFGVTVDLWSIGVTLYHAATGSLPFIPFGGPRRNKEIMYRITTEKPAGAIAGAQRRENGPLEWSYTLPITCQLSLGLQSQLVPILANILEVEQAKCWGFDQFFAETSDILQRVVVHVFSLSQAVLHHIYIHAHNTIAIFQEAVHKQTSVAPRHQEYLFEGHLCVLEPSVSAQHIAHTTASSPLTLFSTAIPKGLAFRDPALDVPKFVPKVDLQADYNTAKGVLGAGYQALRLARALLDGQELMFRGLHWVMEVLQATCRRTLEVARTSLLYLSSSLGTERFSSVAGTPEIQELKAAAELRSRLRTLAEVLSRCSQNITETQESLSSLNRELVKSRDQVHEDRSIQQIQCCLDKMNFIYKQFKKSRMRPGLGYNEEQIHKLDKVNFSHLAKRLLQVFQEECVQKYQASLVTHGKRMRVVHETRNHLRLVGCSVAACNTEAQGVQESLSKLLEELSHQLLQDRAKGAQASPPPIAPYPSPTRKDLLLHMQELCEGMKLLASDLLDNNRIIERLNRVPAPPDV
# [11] = molecular target: T4, Inhibitor of nuclear factor kappa-B kinase subunit epsilon (Homo sapiens); conditions: at 1 µM
# [12] = molecular target: T5, Serine/threonine-protein kinase Nek1 (Homo sapiens) (UniProt Q96PY6); conditions: at 0.1 µM
# T5 sequence (whole entry): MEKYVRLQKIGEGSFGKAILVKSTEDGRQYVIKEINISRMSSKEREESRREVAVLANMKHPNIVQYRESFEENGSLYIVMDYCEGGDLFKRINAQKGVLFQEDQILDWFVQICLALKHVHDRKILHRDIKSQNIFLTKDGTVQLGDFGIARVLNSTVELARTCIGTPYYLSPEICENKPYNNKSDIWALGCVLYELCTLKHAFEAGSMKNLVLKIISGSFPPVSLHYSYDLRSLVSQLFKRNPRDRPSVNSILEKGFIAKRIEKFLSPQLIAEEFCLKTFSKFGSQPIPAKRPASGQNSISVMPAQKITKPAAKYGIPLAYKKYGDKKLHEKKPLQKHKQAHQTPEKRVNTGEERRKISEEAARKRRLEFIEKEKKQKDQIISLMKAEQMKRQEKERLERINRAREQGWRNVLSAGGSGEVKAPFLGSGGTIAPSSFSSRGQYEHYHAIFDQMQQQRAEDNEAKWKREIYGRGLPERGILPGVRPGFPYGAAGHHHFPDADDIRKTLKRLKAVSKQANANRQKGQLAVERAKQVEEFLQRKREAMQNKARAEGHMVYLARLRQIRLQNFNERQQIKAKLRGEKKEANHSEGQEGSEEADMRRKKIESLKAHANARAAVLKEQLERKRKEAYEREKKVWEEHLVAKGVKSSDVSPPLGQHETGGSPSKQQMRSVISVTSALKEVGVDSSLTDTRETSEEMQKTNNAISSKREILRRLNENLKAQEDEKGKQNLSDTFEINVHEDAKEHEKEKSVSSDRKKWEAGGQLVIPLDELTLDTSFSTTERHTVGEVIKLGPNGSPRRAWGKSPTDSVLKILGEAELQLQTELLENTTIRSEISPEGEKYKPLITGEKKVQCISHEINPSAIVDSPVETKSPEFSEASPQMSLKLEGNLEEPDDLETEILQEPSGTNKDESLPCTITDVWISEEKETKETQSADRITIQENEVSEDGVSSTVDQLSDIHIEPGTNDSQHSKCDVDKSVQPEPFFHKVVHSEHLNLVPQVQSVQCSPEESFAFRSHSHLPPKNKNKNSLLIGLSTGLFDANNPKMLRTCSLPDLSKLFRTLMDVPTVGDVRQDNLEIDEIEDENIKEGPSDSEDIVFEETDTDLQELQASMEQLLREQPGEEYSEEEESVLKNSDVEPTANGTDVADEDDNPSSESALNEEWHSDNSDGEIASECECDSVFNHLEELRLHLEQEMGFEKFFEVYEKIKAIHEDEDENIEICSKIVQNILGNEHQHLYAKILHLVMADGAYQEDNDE
# [13] = molecular target: T5, Serine/threonine-protein kinase Nek1 (Homo sapiens); conditions: at 1 µM
# [14] = molecular target: T6, Serine/threonine-protein kinase Nek2 (Homo sapiens) (UniProt P51955); conditions: at 0.1 µM
# T6 sequence (whole entry): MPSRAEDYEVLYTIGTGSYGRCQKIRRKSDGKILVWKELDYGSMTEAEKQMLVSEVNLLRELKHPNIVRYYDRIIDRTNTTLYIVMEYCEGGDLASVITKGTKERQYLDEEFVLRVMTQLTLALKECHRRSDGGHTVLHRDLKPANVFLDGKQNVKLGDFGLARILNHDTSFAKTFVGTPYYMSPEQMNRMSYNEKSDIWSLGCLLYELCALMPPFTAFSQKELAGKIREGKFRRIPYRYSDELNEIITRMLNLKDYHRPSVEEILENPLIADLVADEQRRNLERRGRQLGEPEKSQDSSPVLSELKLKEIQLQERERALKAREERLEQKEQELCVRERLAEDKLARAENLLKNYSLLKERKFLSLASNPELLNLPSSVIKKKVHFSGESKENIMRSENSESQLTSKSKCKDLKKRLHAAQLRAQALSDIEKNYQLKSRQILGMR
# [15] = molecular target: T6, Serine/threonine-protein kinase Nek2 (Homo sapiens); conditions: at 1 µM
# [16] = molecular target: Serine/threonine-protein kinase Nek6 (Homo sapiens) (UniProt Q9HC98); conditions: at 0.1 µM
# Serine/threonine-protein kinase Nek6 (Homo sapiens), sequence (Q9HC98 whole entry): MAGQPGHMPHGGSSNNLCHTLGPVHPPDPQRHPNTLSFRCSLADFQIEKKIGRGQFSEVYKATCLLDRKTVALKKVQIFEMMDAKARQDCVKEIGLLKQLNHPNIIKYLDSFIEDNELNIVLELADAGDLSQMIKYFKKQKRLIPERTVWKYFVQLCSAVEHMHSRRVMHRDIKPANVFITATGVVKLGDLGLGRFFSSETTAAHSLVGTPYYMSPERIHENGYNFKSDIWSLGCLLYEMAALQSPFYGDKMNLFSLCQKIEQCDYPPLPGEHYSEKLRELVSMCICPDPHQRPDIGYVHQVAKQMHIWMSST
# [17] = molecular target: Serine/threonine-protein kinase Nek6 (Homo sapiens) (UniProt Q9HC98); conditions: at 1 µM
# [18] = molecular target: Serine/threonine-protein kinase Nek7 (Homo sapiens) (UniProt Q8TDX7); conditions: at 0.1 µM
# Serine/threonine-protein kinase Nek7 (Homo sapiens), sequence (Q8TDX7 whole entry, looked up): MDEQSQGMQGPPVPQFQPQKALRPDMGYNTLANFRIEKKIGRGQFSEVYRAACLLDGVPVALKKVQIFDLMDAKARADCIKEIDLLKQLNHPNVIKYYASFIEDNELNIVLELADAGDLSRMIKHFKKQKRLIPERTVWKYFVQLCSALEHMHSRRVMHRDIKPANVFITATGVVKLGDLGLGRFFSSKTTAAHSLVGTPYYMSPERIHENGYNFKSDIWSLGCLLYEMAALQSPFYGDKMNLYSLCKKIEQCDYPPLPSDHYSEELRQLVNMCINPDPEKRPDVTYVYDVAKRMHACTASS
# [19] = molecular target: Serine/threonine-protein kinase Nek7 (Homo sapiens) (UniProt Q8TDX7); conditions: at 1 µM
# [20] = molecular target: T7, Serine/threonine-protein kinase Nek9 (Homo sapiens) (UniProt Q8TD19); conditions: at 0.1 µM;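 further: reported value is the mean percent inhibition of NEK9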
# T7 sequence (whole entry): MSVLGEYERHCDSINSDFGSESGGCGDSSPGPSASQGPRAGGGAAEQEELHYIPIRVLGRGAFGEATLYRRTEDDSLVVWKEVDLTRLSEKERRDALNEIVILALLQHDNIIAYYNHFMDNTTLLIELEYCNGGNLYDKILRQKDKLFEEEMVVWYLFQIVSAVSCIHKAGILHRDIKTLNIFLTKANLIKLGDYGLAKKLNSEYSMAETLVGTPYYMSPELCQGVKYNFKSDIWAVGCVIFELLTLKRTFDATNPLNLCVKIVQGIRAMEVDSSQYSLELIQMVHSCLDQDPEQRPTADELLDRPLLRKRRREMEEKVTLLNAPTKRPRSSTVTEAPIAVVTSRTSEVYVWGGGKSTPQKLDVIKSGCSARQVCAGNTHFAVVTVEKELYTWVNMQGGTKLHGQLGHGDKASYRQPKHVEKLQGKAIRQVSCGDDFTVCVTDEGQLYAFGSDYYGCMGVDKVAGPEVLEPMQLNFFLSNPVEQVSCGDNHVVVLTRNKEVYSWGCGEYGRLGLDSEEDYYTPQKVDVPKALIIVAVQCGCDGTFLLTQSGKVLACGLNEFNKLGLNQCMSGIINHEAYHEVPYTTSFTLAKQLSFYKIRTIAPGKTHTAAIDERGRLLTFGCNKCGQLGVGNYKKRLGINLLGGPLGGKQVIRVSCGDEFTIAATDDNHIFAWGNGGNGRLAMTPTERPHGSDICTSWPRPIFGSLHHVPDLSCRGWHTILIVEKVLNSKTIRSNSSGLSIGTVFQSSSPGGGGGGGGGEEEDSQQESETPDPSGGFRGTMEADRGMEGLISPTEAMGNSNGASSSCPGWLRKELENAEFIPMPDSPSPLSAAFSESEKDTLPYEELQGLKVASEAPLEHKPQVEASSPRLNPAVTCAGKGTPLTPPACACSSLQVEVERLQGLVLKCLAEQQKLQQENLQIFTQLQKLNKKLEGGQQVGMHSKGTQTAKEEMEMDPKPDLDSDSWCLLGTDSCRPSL
# Sphingosine kinase 1 (Homo sapiens), sequence (Q9NYA1 whole entry): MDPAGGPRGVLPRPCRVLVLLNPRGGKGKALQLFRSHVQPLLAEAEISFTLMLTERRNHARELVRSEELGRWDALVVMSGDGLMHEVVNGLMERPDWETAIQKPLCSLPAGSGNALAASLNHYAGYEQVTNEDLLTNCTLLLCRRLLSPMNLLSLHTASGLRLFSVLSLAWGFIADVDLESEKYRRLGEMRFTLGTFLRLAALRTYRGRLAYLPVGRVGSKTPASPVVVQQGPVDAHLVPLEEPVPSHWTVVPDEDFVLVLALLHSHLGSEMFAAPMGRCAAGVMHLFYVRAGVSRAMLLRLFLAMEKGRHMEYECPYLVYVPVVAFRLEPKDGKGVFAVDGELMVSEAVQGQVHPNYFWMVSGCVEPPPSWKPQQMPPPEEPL
smiles,measurement,setting,value
COC(=O)Nc1nc2cc(Oc3ccc(NC(=O)Nc4cccc(C(=O)O)c4)cc3)ccc2[nH]1,inhibition,[1],-2.52%
same,inhibition,[2],0.52%
same,inhibition,[3],-0.25%
same,inhibition,[4],1.52%
same,inhibition,[5],8.32%
same,inhibition,[6],5.47%
same,inhibition,[7],-3.86%
same,inhibition,[8],1.26%
same,inhibition,[9],2.79%
same,inhibition,[10],3.11%
same,inhibition,[11],3.63%
same,inhibition,[12],0.04%
same,inhibition,[13],2.1%
same,inhibition,[14],-0.46%
same,inhibition,[15],-6.05%
same,inhibition,[16],-0.14%
same,inhibition,[17],-0.54%
same,inhibition,[18],-2.43%
same,inhibition,[19],-0.18%
same,inhibition,[20],3.39%
